Assay results reported in PubChem BioAssay (EPA / NIEHS).
Inconclusive results are not listed. The source made the active and inactive calls. How the source made its calls, unless noted: active means hit-call score of the fitted dose curve at least 0.9, where 1 is the maximum; inactive means score below 0.9.

How the values were obtained:
[1] = CCTE_Shafer_MEA_dev_bursting_electrodes_number: CCTE's Neural Network Formation Assay for Number of Bursting Electrodes, Shafer Lab (AID 2284043; active means hit-call score of the fitted dose curve at least 0.9, where 1 is the maximum;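 on AC50: potency is for loss of bursting electrodes relative to DMSO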)
Procedure, shortened: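 Primary rat cortical neurons were cultured on PEI-coated 48-well MEA plates (16 electrodes/well) and exposed from plating through day 12, with compound renewed at feeds on DIV 5 and 9. Electrodes bursting ≥1 per 2 min were counted on DIV 5, 7, 9, 12; trapezoidal AUC taken.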

[2] = CCTE_Shafer_MEA_dev_per_burst_interspike_interval: CCTE's Neural Network Formation Assay for Burst Interspike Interval, Shafer Lab (AID 2284044);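 further: mean spike spacing inside bursts as AUC over recordings on days 5 7 9 12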
Procedure, shortened: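 Primary rat cortical neurons on 48-well MEA plates, exposed from day 0 through day 12, treatment renewed at DIV 5 and 9. Within-burst interspike interval recorded days 5, 7, 9, 12, well-averaged, summarised as AUC; negative fit versus DMSO.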

[3] = CCTE_Shafer_MEA_dev_burst_duration_mean: CCTE's Neural Network Formation Assay for Mean Burst Duration, Shafer Lab (AID 2284045)
Procedure, shortened: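 Primary rat cortical neurons on PEI-coated 16-electrode MEA wells, exposed from plating through day 12 with compound renewed at DIV 5 and 9; spontaneous activity recorded days 5, 7, 9, 12. Well-mean burst duration collapsed as trapezoidal AUC, fitted for loss versus DMSO.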

[4] = CCTE_Shafer_MEA_dev_interburst_interval_mean: CCTE's Neural Network Formation Assay for Mean Interburst Interval, Shafer Lab (AID 2284046);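 further: well-mean interburst interval of bursting electrodes as AUC over four recording days; curve fitted for decrease in interburst interval relative to DMSO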
Procedure, shortened: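 Developing rat cortical networks on 48-well MEAs receive compound from the day of plating. Burst intervals from each active electrode are averaged per well, and AUC over the recording days is fitted in the negative direction against DMSO.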

[5] = CCTE_Shafer_MEA_dev_inter_network_spike_interval_mean: CCTE's Neural Network Formation Assay for Mean Inter-network Spike Interval, Shafer Lab (AID 2284047)
Procedure, shortened: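 Rat cortical cultures, 1.5 x 10^5 cells/well on 48-well MEA plates; continuous exposure days 0–12, medium and compound refreshed DIV 5, 9. Mean time between consecutive network-spike peaks; AUC across DIV 5/7/9/12; DMSO baseline, negative fitting direction.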

[6] = CCTE_Shafer_MEA_dev_network_spike_number: CCTE's Neural Network Formation Assay for Number of Network Spikes, Shafer Lab (AID 2284048);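 further: synchronized bursts across electrodes counted on days 5 7 9 12 and integrated as AUC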
Procedure, shortened: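 Primary rat cortical neurons were seeded at 1.5 x 10^5 cells/well on PEI-coated 16-electrode MEA wells with laminin, exposed from plating day 0, compound renewed at DIV 5 and 9. Network spikes were recorded on days 5, 7, 9, 12 and summarized as trapezoidal AUC versus DMSO.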

[7] = CCTE_Shafer_MEA_dev_network_spike_peak: CCTE's Neural Network Formation Assay for Mean Number of Electrodes in Network Spike, Shafer Lab (AID 2284049);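 on AC50: fitted for loss of signal meaning fewer electrodes in network spikes than DMSO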
Procedure, shortened: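 Continuous 12-day exposure of rat cortical cultures, starting at plating, on MEA plates. Endpoint: electrodes participating in network-spike peaks, AUC across DIV 5–12, DMSO as negative control.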

[8] = CCTE_Shafer_MEA_dev_spike_duration_mean: CCTE's Neural Network Formation Assay for Mean Spike Duration, Shafer Lab (AID 2284051);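 further: mean network spike duration pooled as area under curve over DIV 5 to 12 recordings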
Procedure, shortened: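 Readout is the average length of network spikes, clustered firing across electrodes, summed over DIV 5, 7, 9 and 12 as area under the curve. Neurons from rat cortex developed networks on MEA plates under continuous 12-day exposure.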

[9] = CCTE_Shafer_MEA_dev_network_spike_duration_std: CCTE's Neural Network Formation Assay for Standard Deviation of Network Spike Duration, Shafer Lab (AID 2284052);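 further: area under curve of spike duration SD across recording days 5 to 12; hits are decreases in network spike duration SD versus DMSO vehicle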
Procedure, shortened: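 Read-out is the trapezoidal area-under-the-curve across recordings made on days 5, 7, 9 and 12, fitted in the negative direction against DMSO baseline. Neurons were primary rat cortical cells treated from day 0, with treatment renewed at each feed.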

[10] = CCTE_Shafer_MEA_dev_per_network_spike_spike_number_mean: CCTE's Neural Network Formation Assay for Mean Number of Spikes in a Network Spike, Shafer Lab (AID 2284053);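 on AC50: fitted as decrease in spikes per network spike relative to DMSO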
Procedure, shortened: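 Continuous twelve-day exposure of developing rat cortical networks grown over 16 microelectrodes per well; spontaneous firing is captured at four time points, and the per-network-spike spike number is integrated over development by trapezoidal AUC.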

[11] = CCTE_Shafer_MEA_dev_LDH: CCTE's Lactate Dehydrogenase Assay for Cytotoxicity in the Neural Network Formation Assay, Shafer Lab (AID 2284068; active means hit-call score of the fitted dose curve at least 0.9, where 1 is the maximum;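 further: exposure for twelve days from plating with re-dosing on DIV 5 and 9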)
Procedure, shortened: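 Cytotoxicity companion to network-formation recordings: rat cortical neurons received compound over 12 days of development, re-dosed at DIV 5 and 9 feeds. Viability was inferred from LDH enzyme activity relative to DMSO.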

[12] = CCTE_Shafer_MEA_dev_mutual_information_norm: CCTE's Neural Network Formation Assay for Mutual Information Normalization, Shafer Lab (AID 2284091)
Procedure, shortened: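 Rat cortical cultures, 48-well MEA, continuous exposure DIV 0–12 with full media/compound change DIV 5 and 9. Readout: inter-electrode mutual information, AxIS adaptive spike detection; AUC across DIV 5/7/9/12 recordings; DMSO baseline, negative fitting direction.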

[13] = CCTE_Shafer_MEA_dev_correlation_coefficient_mean: CCTE's Neural Network Formation Assay for Mean Correlation Coefficient, Shafer Lab (AID 2284093);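 on AC50: well mean pairwise spike train correlation integrated as AUC over recording days 5 to 12; potency fitted for loss of correlation relative to DMSO vehicle wells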
Procedure, shortened: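 Read-out: well-mean correlation coefficient of spike trains between electrode pairs, collapsed over four recording days as trapezoidal area-under-the-curve. Developing rat cortical neuron networks grown on MEAs received test chemical continuously from plating.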

[14] = system: DIO2 (gene 1734); assay: CCTE_GLTED_hDIO2: CCTE's human Deiodinase 2 (DIO2) Inhibition Assay, Great Lakes Toxicology and Ecology Division (GLTED) Lab (AID 2284050; active means hit-call score of the fitted dose curve at least 0.9, where 1 is the maximum)
Procedure, shortened: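 hDIO2 enzyme + test chem, 3 h → free iodide from substrate; step 2: Sandell-Kolthoff (Ce IV reduction by As, iodide-catalysed), spectrophotometric read. Triplicate plates; DMSO = baseline.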

[15] = UKN5_HCS_SBAD2_cell_viability: Viability Assessment in the University of Konstanz (UKN) Leist Lab Neurite Outgrowth Assay in human iPSC-derived immature Dorsal Root Ganglia Neurons (UKN5) (AID 2284056)
Procedure, shortened: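 iPSC-derived immature peripheral neurons (SBAD2) seeded on Matrigel with CHIR99021, SU5402 and DAPT, dosed 1 h later for 24 h. Viability from Hoechst H-33342 and calcein-AM live staining, high-content imaging; bidirectional fit versus DMSO.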

[16] = UKN5_HCS_SBAD2_neurite_outgrowth: University of Konstanz (UKN) Leist Lab Neurite Outgrowth Assay in human iPSC-derived immature Dorsal Root Ganglia Neurons (UKN5) (AID 2284070); settings: actives raise or lower the signal
Procedure, shortened: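 Read-out: calcein-AM-stained neurite area by high-content imaging, Hoechst H-33342 for viability, after 24 h exposure of iPSC-derived immature dorsal root ganglia neurons. Activity fitted in both directions relative to DMSO baseline.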

[17] = UKN2_HCS_IMR90_neural_migration: University of Konstanz (UKN) Leist Lab Neural Crest Cell Migration Assay in human induced IMR90 Pluripotent Stem Cells (UKN2) (AID 2284204); settings: actives raise or lower the signal
Procedure, shortened: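 iPSC-derived IMR90 neural crest cells on PLO/laminin/fibronectin were seeded around silicone stoppers; after stopper removal, migration in N2-S medium with EGF and FGF ran 24 h before 24 h chemical exposure. Calcein-AM/Hoechst high-content imaging; bidirectional fit versus DMSO.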

[18] = UKN4_HCS_LUHMES_neurite_outgrowth: University of Konstanz (UKN) Leist Lab Neurite Outgrowth Assay in human LUHMES cells (UKN4) (AID 2284206); settings: actives raise or lower the signal
Procedure, shortened: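 Day 0 switch to differentiation medium; day 2 replate (30000 cells/well) without cAMP and GDNF; compounds added 30 min–2 h later. At 23.5 h, 30 min calcein-AM/H-33342 live stain, then imaging.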

[19] = IUF_NPC1b_proliferation_BrdU_72hr: Leibniz Research Institute for Environmental Medicine (IUF) 72-hour Neural Progenitor Cell Bromodeoxyuridine (BrdU) Proliferation Assay (NPC1b) (AID 2284207)
Procedure, shortened: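 hNPC spheres (primary, GW 16-19 fetal cortex), single sphere/well, EGF+FGF medium; 72 h compound, no renewal; BrdU pulse last 16 h; luminescent ELISA; activity vs DMSO baseline; growth-factor withdrawal as positive control.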

[20] = CCTE_Shafer_MEA_dev_AB: CCTE's Alamar Blue Assay for Cytotoxicity in the Neural Network Formation Assay, Shafer Lab (AID 2284083; active means hit-call score of the fitted dose curve at least 0.9, where 1 is the maximum;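 further: resazurin reduction fluorescence as viability of cultured neurons; twelve days of exposure from plating with re-dosing on DIV 5 and 9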)
Procedure, shortened: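 Fluorescent resazurin reduction serves as the viability read-out, with DMSO as negative control and baseline. Cells were primary rat cortical neurons grown on MEA plates and dosed from day 0 to day 12, treatment renewed on DIV 5 and 9.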

Measured: AC50

C=C(C)C(=O)OCCC(F)(F)C(F)(F)C(F)(F)C(F)(F)C(F)(F)C(F)(F)F
not listed: [14] | [15] | [16] | [17] | [18] | [19] | [20]
inactive: all other assays above

CCCCCCCCCCCCc1ccccc1S(=O)(=O)O
active: [14] 72.2 µM

CN1CCC[C@H]1c1cccnc1
active: [10] 6.37 µM
not listed: [11] | [14] | [20]
inactive: all other assays above

CN1CCN(c2ccccc2/C=C2\SCCN(c3ccc(Cl)c(Cl)c3)C2=O)CC1
active: [14] 104 µM

c1ccc2cc3c(ccc4ccccc43)cc2c1
active: [7] 10 µM | [14] 70 µM
not listed: [15] | [16] | [17] | [18] | [19]
inactive: all other assays above

OCCC(F)(F)C(F)(F)C(F)(F)C(F)(F)C(F)(F)C(F)(F)C(F)(F)C(F)(F)F
active: [1] 26 µM | [7] 24.2 µM | [11] 28.5 µM | [13] 23.4 µM
not listed: [14] | [15] | [16] | [17] | [18] | [19]
inactive: all other assays above

c1ccc2c(c1)Cc1ccccc1-2
not listed: [14] | [15] | [16] | [17] | [18] | [19]
inactive: all other assays above

CCCCCCCCCCCCN1CCCC1=O
active: [14] 138 µM
